Data: PubChem BioAssay AID1159580 (chemical genetic matrix, 2015)
The whole screen tested about 5,500 compounds, of which about 2,000 (36%) were called active. About 18% were inconclusive and are not listed. No stated cut-off is given here; in the data, active means normalized growth mostly below about 0.91 (no sharp cut-off); inconclusive means no clear call, values can overlap the other calls; inactive means mostly above about 0.92. The list shows a part of the results.

Experiment: chemical genetic growth profiling, strain panel (AID 1159580);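 further: tested at 20 µM; growth read once vehicle control cultures reached saturation at 30 °C; 1 = growth at the plate median or of vehicle wells; lower values mean less growth of the strain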
Details: S. cerevisiae deletion strains, growth OD

Measured: normalized growth

CCCC[C@@]1(C2CCCC2)Cc2cc(OCC(=O)O)c(Cl)c(Cl)c2C1=O
inactive: locus YAL013W, strain DEP1, hits give low values 1.02 | locus YAL040C, strain CLN3, hits give low values 1 | locus YCL061C, strain MRC1 (second series), hits give low values 1 | locus YDR363W, strain ESC2, hits give low values 0.989 | locus YER002W, strain NOP16, hits give low values 1.05 | locus YGR078C, strain PAC10, hits give low values 1.02 | locus YGR229C, strain SMI1, hits give low values 1.03 | locus YMR263W, strain SAP30, hits give low values 1 | locus YNL153C, strain GIM3, hits give low values 1.01 | locus YNL175C, strain NOP13, hits give low values 0.986 | locus YNL197C, strain WHI3, hits give low values 0.959 | locus YNL224C, strain SQS1, hits give low values 0.989 | locus YOR083W, strain WHI5 (second series), hits give low values 1 | locus YPL241C, strain CIN2, hits give low values 1
